Sampled rows, rich in hits. Any-hit rate of the full collection: about 11%.
VDR inhibitor – Inhibitors of the vitamin D receptor (VDR): qHTS; VDR-SRC2-3 peptide fluorescence polarization, 2 h; Potency, µM, most hits filed as inhibitors; hit rate 0.93% among 400,000
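The screen uses fluorescence polarization to detect compounds that interfere with recruitment of the SRC2-3 coactivator peptide to VDR; plates are read after 2 h at room temperature.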
G9a block – qHTS Assay for Inhibitors of Histone Lysine Methyltransferase G9a | G9a H3K9 monomethylation, AlphaScreen, 2 h | Potency, µM (doses to about 102 µM), usual class: inhibitors | hit rate 8.8% among 350,000 | AID 504332, 2011; note: nearly all actives have a fitted effect of over 75% in size
Target sequence (Q96KQ7 913-1193 limits assumed): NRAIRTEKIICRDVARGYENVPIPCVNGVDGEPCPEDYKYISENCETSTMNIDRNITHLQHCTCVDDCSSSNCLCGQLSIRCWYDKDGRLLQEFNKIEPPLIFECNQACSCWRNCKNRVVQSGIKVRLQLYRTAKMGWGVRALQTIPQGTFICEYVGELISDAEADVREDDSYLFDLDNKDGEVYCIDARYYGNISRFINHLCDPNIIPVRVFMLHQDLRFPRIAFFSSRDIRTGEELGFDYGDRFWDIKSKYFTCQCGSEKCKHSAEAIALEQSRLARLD
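G9a (20 nM) preincubated 15 min RT with compounds, then 500 nM biotinylated H3K9 peptide and 20 uM SAM added; 2 h RT reaction. Monomethyl-H3K9 product detected by AlphaScreen with anti-H3K9me1 antibody, streptavidin donor and anti-rabbit IgG acceptor beads.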
BAZ2B block – qHTS Assay for Inhibitors of BAZ2B; Bromodomain adjacent to zinc finger domain protein 2B (Homo sapiens), Q9UIF8; AlphaScreen BAZ2B-H3K14Ac peptide displacement; Potency, µM (series often up to 114 µM), usual class: inhibitors; hit rate 4.4% among 360,000; AID 504333, 2011; note: nearly all actives have a fitted effect of over 60% in size
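Compounds, titrated to a top concentration of 110 uM, were incubated 30 min at room temperature with preformed BAZ2B/acetyl-K14 H3 peptide complex (50 nM each). Proximity signal was measured by AlphaScreen after 20 min with beads.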
JMJD2A Tudor – qHTS Assay for Inhibitors of JMJD2A-Tudor Domain | Lysine-specific demethylase 4A (Homo sapiens), O75164 | AlphaScreen JMJD2A-Tudor / H3K4me3 peptide binding | Potency, µM (series often up to 114 µM), usual class: inhibitors | hit rate 4.4% among 390,000 | AID 504339, 2011; note: nearly all actives have a fitted effect of over 50% in size
PLK1 PBD block – qHTS for Inhibitors of PLK1-PDB (polo-like kinase 1 - polo-box domain): Primary Screen | Serine/threonine-protein kinase PLK1 (Homo sapiens), P53350 | AID 720504, 2013 | Potency, µM, usual class: inhibitors | Plk1 PBD binding of FITC phosphopeptide, fluorescence polarization | hit rate 2.8% among 360,000; note: series mostly up to about 57 µM; nearly all actives have a fitted effect of over 65% in size
HP1b chromo inh – HTS for Inhibitors of HP1-beta Chromodomain Interactions with Methylated Histone Tails | AlphaScreen HP1-beta / biotin-H3K9me3 peptide binding | Potency, µM (titrated, usually from 114 µM), most hits filed as inhibitors | hit rate 0.56% among 390,000; note: nearly all actives have a fitted effect of over 70% in size
Target sequence (P83916 whole entry, looked up): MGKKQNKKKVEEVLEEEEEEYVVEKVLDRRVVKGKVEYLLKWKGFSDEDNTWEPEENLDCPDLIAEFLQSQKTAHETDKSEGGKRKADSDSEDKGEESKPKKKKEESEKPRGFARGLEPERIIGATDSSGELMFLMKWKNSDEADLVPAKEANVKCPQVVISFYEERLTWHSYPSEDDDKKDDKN
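Compound inhibition of the preformed complex between 50 nM HP1-beta and 50 nM biotinylated H3K9me3 peptide was read by AlphaScreen. Buffer was PBS pH 7.4 with 0.01% Tween-20. Incubations ran 30 min at room temperature, with 10 ug/mL donor/acceptor beads.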
Of the large screens only hits and unclear results are named; the others gave an inactive call. Calls come from the whole dose curve; as a rule, active = well fitted curve in the direction sought with a large enough effect; inconclusive = small, poorly fitted or top-dose-only effect, or another doubt; inactive = no such curve, though single readings can be large; an effect the other way counts as inactive or inconclusive.

O=[N+]([O-])c1ccccc1CN1CCN(S(=O)(=O)c2ccccc2)CC1	JMJD2A Tudor 20µM, HP1b chromo inh inconclusive (no result: G9a block, BAZ2B block)
CC(C)(C)NC(=O)C(c1ccc(-c2ccccc2)cc1)N(C[C@H]1CC[C@@H]([C@@H]2CC[C@H](CO)O2)O1)C(=O)c1ccccc1F (stereo partly specified)	none (no result: G9a block, BAZ2B block)
Cc1cc(C)nc(SCc2n[nH]c(=S)n2C)n1	G9a block 7.08µM, JMJD2A Tudor 39.8µM
Cc1cccc2sc(NC(=O)CCn3cccc3)nc12	G9a block 50µM, HP1b chromo inh inconclusive (no result: BAZ2B block)
COc1cccc(/C=C2/NC(=O)N(CC(=O)Nc3ccc(C)cc3)C2=O)c1OCc1cccc(C(=O)O)c1	G9a block inconclusive, BAZ2B block 25µM, JMJD2A Tudor inconclusive, PLK1 PBD block inconclusive, HP1b chromo inh inconclusive
O=C(NN1C(=O)c2ccccc2NC1c1cccnc1)c1ccc([N+](=O)[O-])cc1 (stereo unspecified)	none
CCCNS(=O)(=O)c1ccc(CCC(=O)N2CCN(c3ccc(OC)cc3)CC2)cc1	G9a block inconclusive
CSc1nnc(-c2cc[n+](C)cc2)n1CCO	G9a block 7.94µM, JMJD2A Tudor 89.1µM
COc1ccc(-c2nc(CSCC(=O)NC3CCCc4ccccc43)c(C)o2)cc1OC (stereo unspecified)	G9a block 45µM, BAZ2B block inconclusive, JMJD2A Tudor inconclusive
CN(c1ccc(O)cc1)c1nc(-c2cccs2)cs1	JMJD2A Tudor inconclusive, HP1b chromo inh inconclusive
Cc1cc(O)c2c(c1)C(=O)[C@@]13Oc4c5c(c(O)c6c(O)cc(C)cc46)C(=O)C[C@H](O)[C@H]5[C@@H]1[C@@H](O)CC(=O)C3=C2O	JMJD2A Tudor 16µM, PLK1 PBD block 3.4µM (no result: G9a block, BAZ2B block)
CCOC(=O)C1CCCCN1Cc1ccccc1C(F)(F)F (stereo unspecified)	JMJD2A Tudor 4.5µM, HP1b chromo inh inconclusive
Cc1ccc(SCC(=O)Nc2ccc(S(=O)(=O)Nc3nccs3)cc2)cc1	G9a block 13µM, BAZ2B block inconclusive
Cc1cccc2cc(-c3ccccc3)c(-c3ccccc3)c[n+]12	BAZ2B block inconclusive, JMJD2A Tudor inconclusive, PLK1 PBD block inconclusive, HP1b chromo inh inconclusive
O=C1c2ccccc2C(Nc2ccccc2)N1Cc1ccc2c(c1)OCO2 (stereo unspecified)	G9a block inconclusive
Cc1oc2ccc(O)c(CN3CCOCC3)c2c1C(=O)Nc1ccc(C(C)C)cc1	none (no result: PLK1 PBD block)
COc1cccc(NC2=C(C#N)C(=O)NC(c3cccc(OC)c3O)S2)c1 (stereo unspecified)	VDR inhibitor inconclusive, G9a block 45µM
O=C1c2ccccc2C(=O)C2OC12 (stereo unspecified)	G9a block 8.9µM (no result: VDR inhibitor, JMJD2A Tudor, PLK1 PBD block, HP1b chromo inh)
CC(C)(C)CNc1cc(N2CCOCC2)ccc1[N+](=O)[O-]	G9a block 32µM, BAZ2B block inconclusive, JMJD2A Tudor inconclusive
Cc1nc2cc(-c3ccccc3)nn2c(C)c1CCC(=O)N1CCN(c2ccc(F)cc2)CC1	none (no result: PLK1 PBD block)
Cc1ccc(Cl)cc1NC(=O)C[n+]1ccc(Cc2ccc([N+](=O)[O-])cc2)cc1	G9a block 25µM, JMJD2A Tudor inconclusive
Cn1c(=O)cc(SCC(=O)Nc2ccc3c(c2)OCO3)c2ccccc21	none
CCOc1ccc(C(=O)CSc2nnc(C3CC3)n2C)cc1	G9a block inconclusive
O=C(O)CCCCC1CCSS1 (stereo unspecified)	G9a block 1.78µM, BAZ2B block 1µM
COCCCNc1nc(N)c([N+](=O)[O-])c(Nc2cc(OC)ccc2OC)n1	none
CN(C)S(=O)(=O)c1cccc(C(=O)OCC(=O)Nc2ccccc2OC(F)F)c1	VDR inhibitor inconclusive, JMJD2A Tudor 79µM, PLK1 PBD block 27µM, HP1b chromo inh inconclusive
O=C(Nc1nc(-c2cccnc2)cs1)c1cccc([N+](=O)[O-])c1	none
COCCCNC(=O)c1ccc2c(=O)n(CC3CCCO3)c(=S)[nH]c2c1 (stereo unspecified)	BAZ2B block inconclusive, JMJD2A Tudor 20µM

From PubChem BioAssay
